Among all 290,000 compounds or so, about 3,000 (1%) were called active. The sample holds actives, similar compounds and a random draw of the others, so the mix is not that of the screen. Unmarked numbers belong to inactive results. Cut-off read from the data, not from the text of the source: active = inhibition mostly above about 36% (no sharp cut-off); inactive = mostly below about 34%.
test: NOD1 signaling inhibitors, primary screen, cell-based, luminescence, uHTS (AID 1578); settings: NOD1-driven NF-kB luciferase reporter cells, at 4 µM, active compounds read high;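 note: HEK-293T reporter cells stimulated with the NOD1 agonist gamma-tri-DAP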

SMILES | inhibition
CCCCNS(=O)(=O)c1ccc2nc(SCC(=O)c3ccc(C#N)cc3)[nH]c2c1 | -14.8%
O=c1oc2ccccc2cc1-c1cn(-c2ccccc2)c(=S)[nH]1 | 98.5% (active)
C(=N\Nc1nc2ccccc2[nH]1)/c1ccccc1 | -71.3%
CCN=C1NN=C(c2cc(C)n(Cc3ccco3)c2C)CS1 | 81.7% (active)
OCCN1CCN(CC(O)COC(c2ccc(F)cc2)c2ccc(F)cc2)CC1 (stereo unspecified) | -11.1%
CC1(C)CC(N2CCCC2)=CC(=[N+]2CCCCC2)C1 | -30.9%
CC(C)(C)NC(=O)COC(=O)c1ccccc1NC(=O)c1ccco1 | -42.8%
OCCN1CCN(Cc2cc(Cl)c3cccnc3c2O)CC1 | 26.4%
CCOC(=O)c1cc(C)n(-c2c(C)n(C)n(-c3ccccc3)c2=O)c1C | -12.8%
CC(=O)N1CCN(c2ccccc2NC(=O)c2ccc(C#N)cc2F)CC1 | 2.6%
O=C(/C(N=Nc1cccc(C(F)(F)F)c1)=C(/O)c1cccs1)C(F)(F)F | 58.5% (active)
CC(=O)c1c(O)c2ccccc2n(C)c1=O | -26%
CCNC(=S)N/N=C1\C(=O)c2cccc3cccc1c23 | 47.8%
COc1ccc(NC(=O)c2cc(-c3ccc(OC)c(OC)c3)on2)cc1OC | -8.9%
COc1ccccc1NC(=O)CCCN1C(=O)C(c2ccccc2)Oc2cccnc21 (stereo unspecified) | -2.8%
CCOC(=O)c1nc2nc(C)cc(=O)n2[nH]1 | -8.6%
O=C(c1cc2sccc2n1Cc1ccc(F)cc1)N1CCCc2ccccc21 | -9%
C=CCOc1ccccc1CNc1ccc2c(c1)OCCO2 | 58.5% (active)
Cc1nnsc1S(=O)(=O)c1ccccc1 | -10.8%
Nc1cc(-c2cccc(Br)c2)nn1Cc1ccccc1 | -9.7%
COc1cc(NC(=O)c2cnn3c(C(F)F)cc(C4CC4)nc23)c(OC)cc1Cl | -21.7%
CN(CCCC(=O)N1CCCC(C(N)=O)C1)S(=O)(=O)c1ccc(F)cc1 (stereo unspecified) | -19.1%
CCOc1ccccc1NC(=S)N(CCCN1CCOCC1)Cc1cn(C)c2ccccc12 | -4.6%

SMILES | inhibition
CN1C(=O)Cc2cc(S(=O)(=O)NCCc3ccc(Cl)cc3)ccc21 | -20.9%
Cc1nc(N2CCN(c3ccccc3)CC2)[nH]c(=O)c1Cc1ccccc1 | 8.4%
CC(C)Cc1nc(N2CCN(C(=O)c3ccco3)CC2)c(C#N)c2c1CCCC2 | 2.6%
Cn1cnc([N+](=O)[O-])c1Sc1nnc(-c2cccnc2)n1C | -5.6%
CCCCCCCCCCCCCCCC[n+]1cccc2ccccc21 | 37.4%
Cc1ccc(C(=O)Nc2cc3ccccc3oc2=O)cc1 | 85.5% (active)
O=C(O)c1c2c(nc3ccccc13)/C(=C/c1ccc(O)cc1)CC2 | 63.5% (active)
COC(=O)Nc1ccc(N2CCOCC2)c(S(=O)(=O)N2CCOCC2)c1 | -18%
CSc1ccc(/C=N/Nc2cccc(C(=O)O)c2)cc1 | 83.8% (active)
CCOc1cc(/C=N/NC(=O)CSc2cccc3cccnc23)ccc1O | -32.2%
Cc1ccc(OCC(O)CNC2CCCC2)cc1C (stereo unspecified) | 62.6% (active)
COc1ccccc1OCCNC(=O)c1cc(SC)ccc1Cl | -20.2%
O=C(CCN1C(=O)/C(=C/c2ccc(F)cc2)SC1=S)Nc1cc([N+](=O)[O-])ccc1O | -1.3%
Cc1ccc(-c2nnn(CC(=O)N(Cc3ccccc3F)C(C(=O)NC3CCCC3)c3ccncc3)n2)o1 (stereo unspecified) | -44.1%
O=C(Cc1ccc(Br)cc1)NC1CCCc2ccccc21 (stereo unspecified) | -30.2%
Fc1ccccc1/C=C1\CCCC2=C1Nc1nnnn1C2c1ccccc1F (stereo unspecified) | 11.4%
N#CC(C(=O)c1ccccc1Cl)=C1SCCCS1 | -2.6%
O=C(NCCc1ccccc1)c1cccc2c1C(=O)N(C1CCCCC1)C2 | -19.5%
CC(=O)Nc1cccc(NC(=O)c2ccc([N+](=O)[O-])cc2Cl)c1 | -5.3%
CCC(c1nnnn1C(C)C)N1CCN(C2CCCC2)CC1 (stereo unspecified) | -14%
CCc1oc2ccccc2c1C(=O)c1cc(Br)c(O)c(Br)c1 | 87.3% (active)
Cc1ccccc1-c1nc(CN2CCCC2c2ccc(F)cc2)c(C)o1 (stereo unspecified) | -29.5%
CN(C)c1ccc(C(=O)Nc2nc3c(s2)CCCC3)cc1 | 25.6%

SMILES | inhibition
COc1ccc(-c2cnnc(N/N=C/c3ccc(O)cc3)n2)cc1 | -15.9%
O=C(Nc1ccccn1)c1ccc(Br)c(S(=O)(=O)N2CCCC2)c1 | -39%
CC(C)(C)N=C1NN=C(c2cc3ccccc3o2)CS1 | -38.4%
Cc1c(CCC(=O)O)c(=O)n2c([nH]c3ccccc32)c1C#N | 0.9%
Cc1ccccc1N(C(=O)c1ccccn1)C(C(=O)NCc1ccccc1)c1ccncc1 (stereo unspecified) | -21.2%
CC(C)C(C)NC(=O)COC(=O)c1cc(S(=O)(=O)N(C)C)ccc1N1CCCC1 (stereo unspecified) | -50.6%
Cc1ccc(-n2[nH]c(C)c(C=NC34CN5CN(CN(C5)C3)C4)c2=O)cc1C | 9.5%
Cc1ccc(C)c2c1sc(=NC(=O)CN1C(=O)CCC1=O)n2C | 1.3%
CCOc1ccc(C(=O)OCc2nnc(-c3cccs3)o2)cc1OC | -3.4%
CCC(C)(C)NC(=S)Nc1ccccc1C | -38.1%
O=C(N/N=C/c1ccc(OC(=O)c2ccccc2)cc1)c1cccnc1 | -4.5%
O=C(NCc1ccco1)c1c[nH]c2ccc(S(=O)(=O)N3CCOCC3)cc2c1=O | -21.1%
Oc1[nH]c2ccccc2c1N=NC(=S)NCC1CCCO1 (stereo unspecified) | -1%
Cc1ccc(C(=O)N2CCN=C2SCc2ccc([N+](=O)[O-])cc2)cc1 | 35.5%
CC(NC(=O)CN1CCCC1)C12CC3CC(CC(C3)C1)C2 (stereo unspecified) | 1.9%
COc1cc(/C=N/n2c(C)nc3ccccc3c2=O)cc(OC)c1O | -6.8%
CCn1cc(C(=O)OCC(=O)c2cc(C)n(-c3ccccc3)c2C)c(=O)c2ccc(C)nc21 | 6.2%
Cc1cc(OCC(=O)NCCN2CCOCC2)cc(C)c1Br | -62.5%
N#C/C(=C(/O)CCl)c1nc2c(s1)CCc1ccccc1-2 | 78.6% (active)
C(=N\n1c2ccccc2c2ccccc21)/c1ccccc1 | 6.6%
CCOC(=O)NC(C(Cl)(Cl)Cl)S(=O)(=O)c1ccccc1 (stereo unspecified) | 5%
CCNC(=S)Nc1cccc(F)c1C | -29.3%
Cc1ccc(S(=O)(=O)Nc2nc3ccccc3nc2N2CCN(c3ccccc3F)CC2)cc1 | 5.2%

SMILES | inhibition
Cc1ccnc(SCC(=O)n2c3c(c4ccccc42)CC(C)CC3)n1 (stereo unspecified) | 8.4%
COc1ccc(C(=O)C(CN2CCCC2)c2ccccc2)cc1 (stereo unspecified) | 78.7% (active)
O=C(O)CN1C(=O)CSc2ccccc21 | 14.5%
O=C(c1ccc(Cl)c(S(=O)(=O)N2CCCC2)c1)N1CCN(c2ccc(F)cc2)CC1 | 0.4%
Cc1ccc(OCC(O)CNC2CCCC2)c(C)c1 (stereo unspecified) | 0%
COc1cccc(OCc2cc(C(=O)NCc3ccc4c(c3)OCO4)no2)c1 | -60.1%
Clc1ccc(-c2cnn3c(-c4ccncc4)ccnc23)cc1 | 52% (active)
COc1cc(/C=C(\C#N)C(=O)N2CCOCC2)ccc1OCc1ccccc1 | -23.3%
O=C(CCc1ccccc1Cl)Nc1cccc(S(=O)(=O)N2CCCC2)c1 | -16.3%
Cc1ccc(/C=C/C(=O)Nc2nc3ccccc3[nH]2)cc1 | -16.1%
CCOC(=O)Cc1c(C)nc2c(-c3cccc(Br)c3)c[nH]n2c1=O | 69.7% (active)
Cc1ccc(C(C)C)c(OCC(=O)Nc2cccc(S(=O)(=O)NC3=NCCCCC3)c2)c1 | 53.3% (active)
COc1ccc(/C(N)=N/OC(=O)CC2CCCCC2)cc1OC | -10.9%
COc1cc2c(cc1OC)C(c1ccccc1)N(C(=O)CCl)CC2 (stereo unspecified) | 43.6%
Cc1ccc(S(=O)(=O)N2CCN(C(=O)CSC3CCCC3)CC2)c(C)c1 | -8.8%
Cc1ccc(C(=O)O/N=C(\N)c2ccccn2)cc1 | 11.3%
c1ccc(-c2cc(-c3ccccc3)on2)cc1 | -10%
CCC(c1nnc(SCC(=O)NC23CC4CC(CC(C4)C2)C3)o1)N(C)C (stereo unspecified) | -5.8%
CCOC(=O)c1cnc2ccc(C)cc2c1Nc1ccc(N2CCOCC2)cc1 | -17.2%
Nc1nc(-c2ccccc2)c(N=Nc2cccnc2)s1 | 69.6% (active)
O=C1N/C(=N\N=C\c2ccc3ncccc3c2)SC1Cc1ccc(SC(F)F)cc1 (stereo unspecified) | -44%
CN(Cc1ccccc1)S(=O)(=O)c1nnc(NC(=O)c2ccccc2)s1 | 1.1%

From PubChem BioAssay AID1578 (Sanford-Burnham Center for Chemical Genomics, 2009)
